Paper PMC5540273 (PLoS ONE, 2017)

How the values were obtained:
Settings in all cases: concentration: 1 μM, replicates: in singlicate; n = 1
TLK2 = test system: TLK2
TNIK = test system: TNIK
TNK1 = test system: TNK1
TNK2 = test system: TNK2
TNNI3K = test system: TNNI3K
TRKA = test system: T1, TRKA
T1 construct: gene NTRK1

TRKB = test system: TRKB
TRKC = test system: T2, TRKC
T2 construct: gene NTRK3

TRPM6 = test system: TRPM6
TSSK1B = test system: TSSK1B
TSSK3 = test system: TSSK3
TTK = test system: TTK
TXK = test system: TXK
[1] = test system: TYK2(JH1domain-catalytic)
[2] = test system: TYK2(JH2domain-pseudokinase)
TYRO3 = test system: TYRO3
ULK1 = test system: ULK1
ULK2 = test system: ULK2
ULK3 = test system: ULK3
VEGFR2 = test system: T3, VEGFR2
T3 construct: gene KDR
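Further: KINOMEscan kinase panel screen.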

Compound	%Inh (TLK2)	%Inh (TNIK)	%Inh (TNK1)	%Inh (TNK2)	%Inh (TNNI3K)	%Inh (TRKA)	%Inh (TRKB)	%Inh (TRKC)	%Inh (TRPM6)	%Inh (TSSK1B)	%Inh (TSSK3)	%Inh (TTK)	%Inh (TXK)	%Inh [1]	%Inh [2]	%Inh (TYRO3)	%Inh (ULK1)	%Inh (ULK2)	%Inh (ULK3)	%Inh (VEGFR2)
Cc1nnc(-c2ccc3ncc(-c4ccc(S(C)=O)cc4)n3c2)o1 (centres unmarked)	0%	0%	0%	0%	1%	0%	0%	36%	6%	0%	0%	0%	0%	5%	2%	9%	2%	18%	5%	0%
COc1cc2c(cc1OC[C@@H](O)CO)ncc1c3ccc(C#N)cc3[nH]c21	0%	64%	36%	0%	0%	98.8%	90%	66%	0%	3%	0%	0%	0%	0%	22%	0%	71%	99.2%	50%	19%
O=C1NC(=O)C(N2CCc3ccccc32)=C1c1cccc(Cl)c1 [SB-408010]	0%	0%	0%	0%	0%	12%	0%	0%	21%	22%	0%	39%	0%	4%	0%	0%	0%	0%	14%	6%
Cc1ccc(C(=O)NCC(N)=O)cc1-n1c(C)cc(OCc2ccc(F)cc2F)c(Br)c1=O	0%	0%	0%	15%	14%	0%	0%	0%	0%	26%	0%	35%	21%	0%	0%	3%	0%	0%	2%	0%
COc1ccc(S(=O)(=O)NC2CCN(c3cc(C)nc(Nc4cccc(C#N)c4)n3)CC2)cc1.O=C(O)C(F)(F)F [GSK1653539]	0%	0%	0%	8%	0%	7%	0%	0%	0%	0%	0%	0%	0%	0%	6%	0%	0%	0%	23%	0%
O=C(NCCNc1ccnc(Nc2ccc(F)cc2)n1)c1cc2ccccc2s1 [GSK1379874]	0%	0%	0%	7%	0%	0%	4%	38%	11%	0%	22%	0%	100%	0%	21%	0%	3%	0%	1%	0%
Cc1cccc(-c2nc(-c3ccc(S(C)(=O)=O)cc3)sc2-c2ccncc2)c1	13%	36%	0%	0%	0%	6%	0%	0%	9%	0%	0%	20%	0%	2%	3%	0%	0%	0%	0%	0%
O=c1cc(N2CCOCC2)nc2n(Cc3cccc(C(F)(F)F)c3)ccn12 [GSK2297543]	3%	0%	0%	11%	6%	20%	0%	0%	0%	16%	15%	12%	0%	0%	0%	0%	0%	0%	9%	13%
CC(=O)Nc1ccc(COc2ccc(Nc3ccnc4cc(-c5ccccn5)ccc34)cc2)cc1.Cl [GW440148]	25%	0%	6%	37%	2%	14%	11%	25%	42%	1%	12%	0%	3%	20%	5%	0%	0%	0%	3%	99.6%
Nc1nc(-c2ccc3c(N)n[nH]c3c2)cc(N2CCCC2)n1 [GSK2227430]	0%	0%	0%	0%	0%	0%	0%	0%	0%	0%	17%	11%	0%	0%	46%	0%	0%	0%	2%	0%
